Tests used:
Assay in all cases: DAPPL (digital affinity profiling via proximity ligation, sequencing); 10 mM Tris-HCl pH 7.5, 50 mM NaCl, 1 mM DTT, 4% glycerol, room temperature, 30 min; GST-TFs on glutathione beads, 16-mer random dsDNA library, 0.1% formaldehyde crosslink after washing; high values mean tight binding
Conditions in all cases: protein: recombinant; tags: N-terminal GST; dsDNA, one strand shown
FLI1 = target: T1, FLI1 (Homo sapiens, UniProt Q01543 1-452)
T1 sequence: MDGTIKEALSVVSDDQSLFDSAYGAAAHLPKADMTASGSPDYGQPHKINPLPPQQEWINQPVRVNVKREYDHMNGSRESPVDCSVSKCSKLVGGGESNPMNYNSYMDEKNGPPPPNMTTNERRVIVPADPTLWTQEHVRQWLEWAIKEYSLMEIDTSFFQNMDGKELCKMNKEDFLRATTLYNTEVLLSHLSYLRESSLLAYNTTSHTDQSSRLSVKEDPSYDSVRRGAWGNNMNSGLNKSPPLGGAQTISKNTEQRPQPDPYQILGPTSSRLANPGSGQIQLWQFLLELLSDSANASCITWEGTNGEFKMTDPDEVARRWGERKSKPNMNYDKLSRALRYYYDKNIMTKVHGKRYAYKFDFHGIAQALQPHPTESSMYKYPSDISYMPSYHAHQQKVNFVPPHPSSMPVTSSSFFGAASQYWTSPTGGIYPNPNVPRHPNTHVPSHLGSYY
Procedure, shortened: (§1)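 A tag-only sample was pooled with DNA-barcoded human transcription factors that had been expressed in yeast as GST fusions and captured on glutathione beads. The pools were incubated for 30 min at room temperature with 200 nmole of a random double-stranded 16-mer DNA library in Tris/NaCl/DTT/glycerol buffer, then washed, crosslinked with 0.1% formaldehyde, proximity-ligated (BsaI/T4 ligase, 1 h, 37 °C), PCR-amplified and sequenced on an Illumina NextSeq500. Binding signal is each hexamer's read frequency for a factor divided by its frequency for the tag-only sample.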

ELK1 = target: T2, ELK1 (Homo sapiens, UniProt P19419 1-428)
T2 sequence: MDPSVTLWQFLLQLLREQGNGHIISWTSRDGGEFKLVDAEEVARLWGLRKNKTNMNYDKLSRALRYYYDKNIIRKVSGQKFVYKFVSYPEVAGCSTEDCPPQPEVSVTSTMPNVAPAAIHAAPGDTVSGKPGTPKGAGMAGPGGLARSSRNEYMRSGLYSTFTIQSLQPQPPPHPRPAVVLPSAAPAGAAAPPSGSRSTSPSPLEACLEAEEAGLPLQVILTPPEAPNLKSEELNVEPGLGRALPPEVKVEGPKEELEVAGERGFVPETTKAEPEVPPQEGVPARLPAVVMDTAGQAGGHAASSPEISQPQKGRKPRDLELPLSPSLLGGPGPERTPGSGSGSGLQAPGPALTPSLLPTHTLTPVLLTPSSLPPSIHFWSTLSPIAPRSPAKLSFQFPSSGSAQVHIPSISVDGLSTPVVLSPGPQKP
Procedure, shortened: as §1

GABPA = target: T3, GABPA (Homo sapiens, UniProt Q06546 1-454)
T3 sequence: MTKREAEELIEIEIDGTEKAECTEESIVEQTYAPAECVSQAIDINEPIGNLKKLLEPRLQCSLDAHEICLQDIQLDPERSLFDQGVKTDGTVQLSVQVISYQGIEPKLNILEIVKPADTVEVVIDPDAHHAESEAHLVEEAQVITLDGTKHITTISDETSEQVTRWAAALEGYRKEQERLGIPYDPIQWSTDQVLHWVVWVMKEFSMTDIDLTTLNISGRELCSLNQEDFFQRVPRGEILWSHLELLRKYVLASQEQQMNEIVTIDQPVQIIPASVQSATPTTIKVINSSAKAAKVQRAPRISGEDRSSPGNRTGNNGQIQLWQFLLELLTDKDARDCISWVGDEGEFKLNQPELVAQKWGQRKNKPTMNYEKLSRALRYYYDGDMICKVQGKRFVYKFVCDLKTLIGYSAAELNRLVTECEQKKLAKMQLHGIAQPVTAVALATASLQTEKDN
Procedure, shortened: as §1

ERG = target: T4, ERG (Homo sapiens, UniProt P11308 1-479)
T4 sequence: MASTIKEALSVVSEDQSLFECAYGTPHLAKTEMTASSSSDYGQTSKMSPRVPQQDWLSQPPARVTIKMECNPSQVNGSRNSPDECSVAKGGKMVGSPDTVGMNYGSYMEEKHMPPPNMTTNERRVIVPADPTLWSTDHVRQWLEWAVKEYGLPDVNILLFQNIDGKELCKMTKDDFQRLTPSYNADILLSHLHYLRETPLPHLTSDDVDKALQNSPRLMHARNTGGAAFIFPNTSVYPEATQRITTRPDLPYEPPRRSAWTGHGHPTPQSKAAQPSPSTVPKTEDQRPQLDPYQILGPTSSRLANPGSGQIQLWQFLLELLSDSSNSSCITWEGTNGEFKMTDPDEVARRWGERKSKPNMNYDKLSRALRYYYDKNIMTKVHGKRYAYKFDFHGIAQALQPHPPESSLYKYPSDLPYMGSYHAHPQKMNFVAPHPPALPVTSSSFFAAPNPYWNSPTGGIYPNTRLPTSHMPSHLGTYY
Procedure, shortened: as §1

ELF1 = ELF1 (Homo sapiens, UniProt P32519 1-619)
ELF1, sequence (P32519 whole entry): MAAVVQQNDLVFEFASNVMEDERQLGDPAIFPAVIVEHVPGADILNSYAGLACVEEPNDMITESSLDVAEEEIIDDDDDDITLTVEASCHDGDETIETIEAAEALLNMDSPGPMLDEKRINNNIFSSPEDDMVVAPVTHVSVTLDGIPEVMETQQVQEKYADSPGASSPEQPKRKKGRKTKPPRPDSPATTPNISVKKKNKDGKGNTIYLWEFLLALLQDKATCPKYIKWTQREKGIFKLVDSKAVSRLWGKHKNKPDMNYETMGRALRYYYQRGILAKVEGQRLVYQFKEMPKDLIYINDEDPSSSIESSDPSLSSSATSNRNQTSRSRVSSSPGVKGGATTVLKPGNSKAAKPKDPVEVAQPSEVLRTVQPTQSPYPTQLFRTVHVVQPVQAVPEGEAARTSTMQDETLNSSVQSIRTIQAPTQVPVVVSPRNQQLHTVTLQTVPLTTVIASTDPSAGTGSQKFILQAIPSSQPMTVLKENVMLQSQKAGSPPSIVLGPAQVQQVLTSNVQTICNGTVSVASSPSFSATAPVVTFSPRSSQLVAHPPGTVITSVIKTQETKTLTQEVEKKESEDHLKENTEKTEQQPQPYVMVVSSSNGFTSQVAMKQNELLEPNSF
Procedure, shortened: as §1

EHF = target: T5, EHF (Homo sapiens, UniProt Q9NZC4 1-300)
T5 sequence: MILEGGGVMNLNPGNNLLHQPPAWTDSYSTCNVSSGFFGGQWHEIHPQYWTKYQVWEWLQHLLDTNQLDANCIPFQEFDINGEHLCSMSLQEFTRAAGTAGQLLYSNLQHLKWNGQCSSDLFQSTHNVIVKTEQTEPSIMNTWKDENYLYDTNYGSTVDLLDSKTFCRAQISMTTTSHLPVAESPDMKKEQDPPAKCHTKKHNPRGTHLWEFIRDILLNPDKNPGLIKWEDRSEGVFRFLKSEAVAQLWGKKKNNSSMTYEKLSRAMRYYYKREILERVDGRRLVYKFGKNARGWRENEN
Procedure, shortened: as §1

SPI1 = SPI1 (Homo sapiens, UniProt P17947 1-270)
Procedure, shortened: as §1

SPIB = SPIB (Homo sapiens, UniProt Q01892 1-262)
SPIB, sequence (Q01892 whole entry): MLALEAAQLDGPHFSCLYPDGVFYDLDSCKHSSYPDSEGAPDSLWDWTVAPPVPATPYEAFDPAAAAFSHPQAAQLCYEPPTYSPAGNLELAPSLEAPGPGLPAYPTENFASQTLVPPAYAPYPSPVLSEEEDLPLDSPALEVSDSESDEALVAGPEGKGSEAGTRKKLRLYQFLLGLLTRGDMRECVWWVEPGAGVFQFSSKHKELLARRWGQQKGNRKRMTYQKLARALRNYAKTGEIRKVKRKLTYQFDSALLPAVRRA
Procedure, shortened: as §1

ELK3 = target: T6, ELK3 (Homo sapiens, UniProt P41970 1-407)
T6 sequence: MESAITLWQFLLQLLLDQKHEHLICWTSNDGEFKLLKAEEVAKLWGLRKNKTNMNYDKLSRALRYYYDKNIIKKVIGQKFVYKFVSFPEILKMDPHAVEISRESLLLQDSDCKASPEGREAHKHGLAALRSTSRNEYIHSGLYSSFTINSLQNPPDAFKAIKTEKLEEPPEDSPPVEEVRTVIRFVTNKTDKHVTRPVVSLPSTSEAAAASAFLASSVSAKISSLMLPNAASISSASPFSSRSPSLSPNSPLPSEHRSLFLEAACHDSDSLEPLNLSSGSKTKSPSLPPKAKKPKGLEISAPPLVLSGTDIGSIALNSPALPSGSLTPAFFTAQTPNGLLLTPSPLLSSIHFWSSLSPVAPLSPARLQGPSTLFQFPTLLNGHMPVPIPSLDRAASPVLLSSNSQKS
Procedure, shortened: as §1

| Sequence | binding signal (FLI1) | binding signal (ELK1) | binding signal (GABPA) | binding signal (ERG) | binding signal (ELF1) | binding signal (EHF) | binding signal (SPI1) | binding signal (SPIB) | binding signal (ELK3) |
| --- | --- | --- | --- | --- | --- | --- | --- | --- | --- |
| CGACCC | 1.42 fold enrichment (6-mer frequency, TF over GST control) | 1.46 fold enrichment (6-mer frequency, TF over GST control) | 1.44 fold enrichment (6-mer frequency, TF over GST control) | 1.22 fold enrichment (6-mer frequency, TF over GST control) | 1.26 fold enrichment (6-mer frequency, TF over GST control) | 1.29 fold enrichment (6-mer frequency, TF over GST control) | 1.23 fold enrichment (6-mer frequency, TF over GST control) | 1.21 fold enrichment (6-mer frequency, TF over GST control) | 1.37 fold enrichment (6-mer frequency, TF over GST control) |
| TTGACC | 1.4 fold enrichment (6-mer frequency, TF over GST control) | 1.44 fold enrichment (6-mer frequency, TF over GST control) | 1.56 fold enrichment (6-mer frequency, TF over GST control) | 1.49 fold enrichment (6-mer frequency, TF over GST control) | 1.43 fold enrichment (6-mer frequency, TF over GST control) | 1.46 fold enrichment (6-mer frequency, TF over GST control) | 1.34 fold enrichment (6-mer frequency, TF over GST control) | 1.46 fold enrichment (6-mer frequency, TF over GST control) | 1.54 fold enrichment (6-mer frequency, TF over GST control) |
| CTTGGC | 1.19 fold enrichment (6-mer frequency, TF over GST control) | 1.23 fold enrichment (6-mer frequency, TF over GST control) | 1.25 fold enrichment (6-mer frequency, TF over GST control) | 1.12 fold enrichment (6-mer frequency, TF over GST control) | 1.14 fold enrichment (6-mer frequency, TF over GST control) | 1.22 fold enrichment (6-mer frequency, TF over GST control) | 1.18 fold enrichment (6-mer frequency, TF over GST control) | 1.2 fold enrichment (6-mer frequency, TF over GST control) | 1.18 fold enrichment (6-mer frequency, TF over GST control) |
| CGTTCA | 1.11 fold enrichment (6-mer frequency, TF over GST control) | 1.24 fold enrichment (6-mer frequency, TF over GST control) | 1.24 fold enrichment (6-mer frequency, TF over GST control) | 1.09 fold enrichment (6-mer frequency, TF over GST control) | 1.13 fold enrichment (6-mer frequency, TF over GST control) | 1.18 fold enrichment (6-mer frequency, TF over GST control) | 1.16 fold enrichment (6-mer frequency, TF over GST control) | 1.2 fold enrichment (6-mer frequency, TF over GST control) | 1.07 fold enrichment (6-mer frequency, TF over GST control) |
| CCGTAC | 1.39 fold enrichment (6-mer frequency, TF over GST control) | 1.25 fold enrichment (6-mer frequency, TF over GST control) | 1.33 fold enrichment (6-mer frequency, TF over GST control) | 1.3 fold enrichment (6-mer frequency, TF over GST control) | 1.45 fold enrichment (6-mer frequency, TF over GST control) | 1.33 fold enrichment (6-mer frequency, TF over GST control) | 1.22 fold enrichment (6-mer frequency, TF over GST control) | 1.15 fold enrichment (6-mer frequency, TF over GST control) | 1.28 fold enrichment (6-mer frequency, TF over GST control) |
| AAATGG | 1.52 fold enrichment (6-mer frequency, TF over GST control) | 1.42 fold enrichment (6-mer frequency, TF over GST control) | 1.49 fold enrichment (6-mer frequency, TF over GST control) | 1.56 fold enrichment (6-mer frequency, TF over GST control) | 1.49 fold enrichment (6-mer frequency, TF over GST control) | 1.55 fold enrichment (6-mer frequency, TF over GST control) | 1.59 fold enrichment (6-mer frequency, TF over GST control) | 1.43 fold enrichment (6-mer frequency, TF over GST control) | 1.47 fold enrichment (6-mer frequency, TF over GST control) |
| AAATTA | 1.27 fold enrichment (6-mer frequency, TF over GST control) | 1.18 fold enrichment (6-mer frequency, TF over GST control) | 1.29 fold enrichment (6-mer frequency, TF over GST control) | 1.28 fold enrichment (6-mer frequency, TF over GST control) | 1.29 fold enrichment (6-mer frequency, TF over GST control) | 1.19 fold enrichment (6-mer frequency, TF over GST control) | 1.22 fold enrichment (6-mer frequency, TF over GST control) | 1.26 fold enrichment (6-mer frequency, TF over GST control) | 1.29 fold enrichment (6-mer frequency, TF over GST control) |
| TTTTTA | 1.23 fold enrichment (6-mer frequency, TF over GST control) | 1.2 fold enrichment (6-mer frequency, TF over GST control) | 1.23 fold enrichment (6-mer frequency, TF over GST control) | 1.25 fold enrichment (6-mer frequency, TF over GST control) | 1.35 fold enrichment (6-mer frequency, TF over GST control) | 1.37 fold enrichment (6-mer frequency, TF over GST control) | 1.47 fold enrichment (6-mer frequency, TF over GST control) | 1.37 fold enrichment (6-mer frequency, TF over GST control) | 1.3 fold enrichment (6-mer frequency, TF over GST control) |
